Shown are actives, neighbours in structure and some others; about 1.5% of the full set was active somewhere.
DUSP3 inh: blocks human VHR1 dual specificity phosphatase | 290,000 compounds, 0.52% hits | AID 1654 | recombinant VHR phosphatase, pNPP absorbance | P51452 | inhibition, % at 13.3 µM; in the data active means inhibition above about 50%
Target sequence (P51452 whole entry, looked up): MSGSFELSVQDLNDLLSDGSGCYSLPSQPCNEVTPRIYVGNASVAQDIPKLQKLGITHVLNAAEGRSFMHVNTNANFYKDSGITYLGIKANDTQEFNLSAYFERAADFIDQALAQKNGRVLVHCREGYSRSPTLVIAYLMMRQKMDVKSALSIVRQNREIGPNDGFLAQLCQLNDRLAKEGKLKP
Mtb hypoxia rep: reduces hypoxia-regulated biosensor signal in M. tuberculosis. 300,000 compounds, 0.1% hits. M. tuberculosis hypoxia-regulated fluorescent reporter, fluorescence. AID 1159583. fluorescence inhibition, % (test concentration not listed); in the data active means fluorescence inhibition mostly above about 23%, no sharp cut-off; inactive means mostly below about 17%
MazEF act: increases E. coli MazEF RNase cleavage of RNA | P0AE70 | FAM/BHQ RNA-DNA oligo cleavage fluorescence, 5 h | activation, % at 20 µM | 350,000 compounds, 0.32% hits | AID 504720; in the data active means activation above about 50%
Target sequence (P0AE70 whole entry, looked up): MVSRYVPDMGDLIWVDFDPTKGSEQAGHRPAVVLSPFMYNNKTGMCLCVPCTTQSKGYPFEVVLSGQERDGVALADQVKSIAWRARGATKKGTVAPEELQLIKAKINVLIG
SARS 3CLpro inh: SARS-CoV 3CLpro protease inhibition; inhibition, % at 6 µM; recombinant SARS-CoV 3CLpro, quenched FRET peptide cleavage; P0C6X7; 290,000 compounds, 0.14% hits; in the data active means inhibition above about 12%
PrP 5UTR inh: suppresses PrP 5' UTR mRNA reporter expression | cell-based PrP 5' UTR mRNA reporter, plate reader | inhibition, % (no concentration beside the values) | 340,000 compounds, 0.35% hits; in the data active means inhibition above about 52%; further: 0 = median of the neutral control wells
PrPC surface inh: reduces human prion protein on the cell surface. cell surface PrPC, TR-FRET read-out. inhibition, % at 13.8 µM. 370,000 compounds, 0.43% hits; in the data active means inhibition above about 24%; further: 0% = median of the test wells and 100% = reference compound wells
An asterisk follows results filed as active.

For CC(=O)N1c2ccc(S(=O)(=O)N3CCCC3)cc2CC1C(=O)NCc1ccccc1F (stereo unspecified) the results were DUSP3 inh 56.3*, Mtb hypoxia rep -2.9, MazEF act -14.3, SARS 3CLpro inh -5.2, PrP 5UTR inh -7.6 and PrPC surface inh -1.9.
Screening CC(O)CNc1ccc(-c2n[nH]c(=O)c3ccccc23)cc1[N+](=O)[O-] (stereo unspecified) returned DUSP3 inh -1.6, Mtb hypoxia rep 8.0, MazEF act 5.7, SARS 3CLpro inh -4.0, PrP 5UTR inh 14.0 and PrPC surface inh -45.0.
For O=C(NN=Cc1ccco1)c1cc(-c2ccccc2)nc2ccccc12 the results were Mtb hypoxia rep 0.8.
For CCc1ccc(C(C)=NNC(=O)c2ccc(-n3cnnn3)cc2)cc1 the results were Mtb hypoxia rep 19.5*.
Cc1ccc(C=NNc2nc(N3CCCCC3)nc(N3CCCCC3)n2)o1 was read as Mtb hypoxia rep 7.5.
`O=C(Cc1ccc([N+](=O)[O-])cc1)NN=Cc1ccco1` gave Mtb hypoxia rep -0.6.
Screening C#CCOCCOCCOCCNc1nc(N2CCN(C(=O)C(CC(N)=O)n3cc(C(N)CC(N)=O)nn3)CC2)nc(N2CCN(C(=O)C(CCCN=C(N)N)n3cc(C(N)C(C)CC)nn3)CC2)n1 (stereo unspecified) returned Mtb hypoxia rep 5.5.
CC(C)OC(=O)/C(C#N)=C/c1ccc(-c2ccc(SC(F)F)cc2)o1 was read as DUSP3 inh -4.7, MazEF act 139.8*, SARS 3CLpro inh 4.6, PrP 5UTR inh -13.3 and PrPC surface inh 6.5.
CCOC(=O)N1CCN(S(=O)(=O)c2ccc(C(=O)Nc3sc4c(c3C(=O)OC)CCN(C)C4)cc2)CC1 was read as DUSP3 inh 2.3, Mtb hypoxia rep 1.3, MazEF act 295.4*, SARS 3CLpro inh -7.7, PrP 5UTR inh -25.8 and PrPC surface inh -7.0.
`CS(=O)(=O)N(CC(=O)NN=Cc1ccccc1C(=O)O)c1cccc(Cl)c1Cl` gave Mtb hypoxia rep 11.0.
For CCN1C(C)=C(C)S/C1=C1\SC(=S)N(C2CCCCC2)C1=O the results were DUSP3 inh 12.9, MazEF act 353.7*, SARS 3CLpro inh 6.2, PrP 5UTR inh -17.2 and PrPC surface inh -0.1.
For COc1cc(C=NNC(=O)Cc2csc(N3CCOCC3)n2)cc(OC)c1O the results were Mtb hypoxia rep 2.3.
O=C1/C(=C/c2ccc(N3CCCC3)cc2)NC(=S)N1C1CC1 was read as DUSP3 inh 51.6*, Mtb hypoxia rep 5.9, MazEF act -179.8, SARS 3CLpro inh -3.0, PrP 5UTR inh -58.5 and PrPC surface inh -18.5.
For Cc1cccc(C(=O)N[C@H](C(=O)Nc2ncc(C)s2)C(C)C)c1 the results were DUSP3 inh -21.9, Mtb hypoxia rep 4.5, MazEF act 11.1, SARS 3CLpro inh 4.3, PrP 5UTR inh -17.9 and PrPC surface inh 41.0*.
`Cc1nn(-c2ccccc2)c(=O)c2ccccc12` gave DUSP3 inh 6.9, Mtb hypoxia rep 6.0, MazEF act 6.2, SARS 3CLpro inh 0.5, PrP 5UTR inh -19.1 and PrPC surface inh -10.7.
For O=[N+]([O-])c1ccc(S(=O)(=O)c2ccccc2)nc1 the results were DUSP3 inh 9.5, MazEF act 9.1, SARS 3CLpro inh -1.9, PrP 5UTR inh -6.6 and PrPC surface inh 24.0.
For CCC1CCCCN1CCCNC(=O)Cn1cc2c(n1)-c1c(oc(C(=O)N3CCCC3)c1C)CC2 (stereo unspecified) the results were DUSP3 inh 55.5*, Mtb hypoxia rep 2.3, MazEF act -0.3, SARS 3CLpro inh 6.9, PrP 5UTR inh 7.0 and PrPC surface inh -6.6.
For Cc1ccc(S(=O)(=O)c2ccc([N+](=O)[O-])cn2)cc1 the results were DUSP3 inh 20.7, MazEF act 0.8, SARS 3CLpro inh 0.8, PrP 5UTR inh -1.7 and PrPC surface inh 70.3*.
COc1ccc(OCCn2cc(/C=C(\C#N)C(=O)NCc3ccco3)c3ccccc32)cc1 was read as DUSP3 inh 1.3, Mtb hypoxia rep 3.6, MazEF act 8.8, SARS 3CLpro inh 2.4, PrP 5UTR inh -13.3 and PrPC surface inh 1.5.
For NC(=Nc1ccc(Br)cc1)c1ccccc1 the results were DUSP3 inh 51.3*, Mtb hypoxia rep 3.0, MazEF act 4.3, SARS 3CLpro inh 5.6, PrP 5UTR inh -19.7 and PrPC surface inh 0.5.
Screening CCCCC(=O)Nc1ccc(NC(=O)c2ccc([N+](=O)[O-])cc2)cc1OC returned DUSP3 inh 7.4, Mtb hypoxia rep 9.8, MazEF act 0.5, SARS 3CLpro inh 0.7, PrP 5UTR inh -16.3 and PrPC surface inh -19.2.
For COc1ccc(NC(=O)C2CCCN2S(=O)(=O)c2cccc3nsnc23)c(OC)c1 (stereo unspecified) the results were DUSP3 inh 59.8*, Mtb hypoxia rep -4.0, MazEF act -18.5, SARS 3CLpro inh -0.6 and PrP 5UTR inh 11.2.
Screening Cc1ccc(S(=O)(=O)N2CCN=C2SCc2ccc(Cl)c(Cl)c2)cc1 returned DUSP3 inh 0.1, Mtb hypoxia rep 7.7, MazEF act active, SARS 3CLpro inh 1.0, PrP 5UTR inh -29.7 and PrPC surface inh 2.2.
`O=C(CNC(=O)OCc1ccccc1)NC1CCCCCC1` gave DUSP3 inh 53.0*, Mtb hypoxia rep -16.5, MazEF act 6.8, SARS 3CLpro inh -1.1, PrP 5UTR inh -4.4 and PrPC surface inh 11.8.
Screening N=c1n(CC(=O)c2ccc(Br)cc2)c2ccccc2n1Cc1ccccc1 returned Mtb hypoxia rep -3.1, MazEF act -17.7, PrP 5UTR inh -13.7 and PrPC surface inh 2.9.
Screening COc1ccccc1-c1coc2c(CN3CCC(C)CC3)c(O)ccc2c1=O returned DUSP3 inh 57.0*, MazEF act 2.5, SARS 3CLpro inh 1.5, PrP 5UTR inh -16.1 and PrPC surface inh -3.4.
`CC(=NNC(=O)CNC(=O)c1ccc(Br)cc1)c1ccco1` gave Mtb hypoxia rep -2.2.
Screening COc1ccc(N(CC(=O)Nc2cccc(F)c2)S(=O)(=O)c2c(C)[nH]c(=O)[nH]c2=O)cc1 returned DUSP3 inh 55.7*, Mtb hypoxia rep 9.0, MazEF act 2.6, SARS 3CLpro inh -1.1, PrP 5UTR inh -1.4 and PrPC surface inh -0.3.
For O=C1/C(=C/c2ccccc2)SC(=S)N1CCCC(=O)N1CCCCC1CCO (stereo unspecified) the results were DUSP3 inh 51.2*, Mtb hypoxia rep 8.3, MazEF act 4.2, SARS 3CLpro inh 2.2, PrP 5UTR inh -16.3 and PrPC surface inh 4.5.
For CC(=O)[C@@]1(O)CCC2C3CC(C)C4=CC(=O)C=C[C@]4(C)[C@@]3(F)C(O)C[C@@]21C (stereo partly specified) the results were Mtb hypoxia rep 4.8.
